Test results reported in the supplement of paper PMC6555819.

Key:
Assay in all cases: PBM binding z-score (relative to random genomic background probes); higher = stronger binding; sequences stand for … in GC…GCGATTGACAGCGTAGAATGAAGG
[1] = tested on: RARb homodimer (NR concentration 270 nM)
Summary of the method: (§1)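 Scanned fluorescence from custom Agilent 4×180K protein-binding microarrays was regression-normalized. Binding z-scores use random background probes as reference. Ligand-free nuclear receptor dimers were incubated on the arrays for 1 h and detected with antibodies against each partner (one per run).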

[2] = tested on: RARg:RXRa (NR concentration 270 nM, RXRa partner concentration 90 nM)
Summary of the method: as §1

[3] = tested on: RARg homodimer (NR concentration 270 nM)
Summary of the method: as §1

[4] = tested on: RXRa DBDmut IVT, anti-RXR (DBD mutation: RXRa K156A/R161A, NR concentration 90 nM)
Summary of the method: as §1

[5] = tested on: RXRa homodimer (NR concentration 180 nM)
Summary of the method: as §1

[6] = tested on: THRa:RXRa (NR concentration 90 nM, RXRa partner concentration 90 nM)
Summary of the method: as §1

[7] = tested on: THRa homodimer (NR concentration 90 nM)
Summary of the method: as §1

[8] = tested on: VDR homodimer (NR concentration 270 nM)
Summary of the method: as §1

Row | Sequence | PBM binding z-score [1] | PBM binding z-score [2] | PBM binding z-score [3] | PBM binding z-score [4] | PBM binding z-score [5] | PBM binding z-score [6] | PBM binding z-score [7] | PBM binding z-score [8]
1 | CGACAAAGTTCAAGGTAACGTAACAGAAAGCAGC | 3.7 | 5.27 | 5.99 | 4.29 | 4.69 | 2.8 | 1.02 | 3.11
2 | CCTGCTGGGCCAAAAAGGTCATTGATGCCGATAA | 4.32 | 4.6 | 4.17 | 0.818 | 4.91 | 3.12 | 0.279 | 2.58
3 | CGAACTAGGTCATCCAGGAAAGTGAATACATTGA | 2.85 | 4.03 | 4.93 | 2.23 | 3.11 | 2.77 | 0.863 | 1.12
4 | ATACCAAGGTGATCGCGAGGTCGTTGATACTAAC | 1.51 | 2.37 | 0.886 | 0.551 | 1.42 | 3.11 | 1.61 | 2.67
5 | CCGACTGGAGCATAAGGTTACCATAAGCCAGCCC | 1.28 | 0.447 | 0.266 | 0.0357 | 0.901 | 1.96 | 1.77 | 0.144
6 | GCATATAGGTAACACAAGGTGAAAGTCCGATTGT | 1.15 | 0.82 | 0.784 | 0.286 | 0.938 | 4.19 | 0.843 | 0.00161
7 | GCTAGTTGGTAAGTAAAAGGTCACACACCGGTCG | 5.2 | 4.96 | 4.06 | 0.677 | 4.99 | 3.48 | 1.73 | 1.63
8 | AGAATGAGGTTACCAAAGAACAGGGAAACGCTTG | 0.612 | 1.93 | 1.35 | 0.909 | 2.36 | 2.59 | 0.733 | 0.342
9 | GCTTGTAGATCAAGGTTATGAAAGACTAAGCTAA | 0.411 | 0.306 | 0.25 | -0.2 | 0.623 | 1.36 | -0.196 | -0.036
10 | CCTGCTAGGTCATGGTCAGCTTATCTACAGTATG | 3.15 | 3.67 | 4.7 | 1.86 | 3.01 | 2.97 | 1.52 | 0.201
11 | CCTAGCAGGCCAATCTGGGTCACTCATGGCTTGA | 2.19 | 0.859 | 1.37 | 0.157 | 0.53 | 3.19 | 0.363 | 0.00452
12 | AGAATGAGGTTAATATCAGGGAAACAGAATACAT | 0.835 | 1.84 | 1.48 | 1.22 | 2.14 | 2.36 | 0.795 | 0.82
13 | TCATGTAGGTAATACAGGTGAAAGTCGGCATCTA | 0.12 | 0.0242 | -0.0708 | 0.736 | 0.579 | 0.531 | -0.119 | -0.0287
14 | AGTCATAGTTCAGGACGAGGTAACGTAAAGCACG | 1.82 | 2.66 | 2.61 | 0.51 | 1.39 | 3.35 | 1.67 | 0.515
15 | TAGCCTAGGGCATGGGCCAGTATACCACGCGAAC | 0.79 | 0.484 | 0.834 | -1.24 | 0.135 | -0.0791 | 0.0268 | -0.21
16 | TCTTGTAGATCTATAGAGGTTAAGAAAGTGCGCT | 1.12 | 0.795 | 0.399 | 0.575 | 1.43 | 1.35 | -0.418 | 0.121
17 | ACTAGTTGGTCGGCTGAGGTCACACACAATTCGG | 4.05 | 3.76 | 3.25 | 1.12 | 4.19 | 4.77 | 5.24 | 3.84
18 | CCTACTGGGCCAAAAAGGTCATTGACGCCGATAA | 4.4 | 4.59 | 4.36 | 0.774 | 4.9 | 3.02 | 0.658 | 2.4
19 | TTTCGGAGGACACGAAGGTCAGAGCTTTCCAGAG | 3.81 | 3.45 | 4.21 | 0.363 | 2.22 | 3.06 | 1.45 | 1.86
20 | GCTATTAGCTGAAAGGGCAACCGAATGATTCTCG | 1.53 | 0.817 | 0.974 | 0.616 | 0.703 | 0.363 | -0.714 | -0.0197
21 | AATATTAGTTGACTTAGGGCAACCGATACGACGC | 0.918 | 0.615 | 0.87 | 0.532 | 0.76 | 1.44 | 0.572 | 0.87
22 | CCTGCTAGGTGAATGGTCAGCTAAAGCAGCTCGC | 0.445 | 0.0358 | 0.301 | -0.37 | -0.237 | 0.283 | -0.317 | -0.841
23 | CGTCCAAGGTCAGCTGGTCAGTGAAAGCGACGTG | 3.87 | 5.3 | 6.1 | 2.64 | 3.99 | 3.46 | 1.76 | 0.478
24 | TCGAGTAGGTTACCAATGGGTCATTCAGCTTTCT | 2.41 | 3.58 | 1.68 | 0.573 | 2.18 | 1.62 | -0.434 | 0.102
25 | AGAACGAGGGCAATGAGTTGATAGCGCGGGTGGC | 0.949 | 0.964 | 1.44 | 2.34 | 0.602 | 0.756 | -0.205 | 3.3
26 | CAAACTAGGTCACGAAAAGTCAAAGTCGAATGAC | 3.38 | 4.82 | 5.38 | 1.53 | 3.85 | 3.35 | 1.25 | 0.644
27 | TCTAGTTGGTCACGGAGGTCTCACACGACGGGTA | 1.65 | 1.31 | 1.72 | 0.721 | 1.01 | 0.636 | 0.268 | 0.33
28 | ATCTCTAGGTAAAGTTCAGTTAAAGATCGATAGA | 2.73 | 1.65 | 2.5 | 1.68 | 1.5 | 1.47 | 0.842 | 2.04
